HCMV inh = qHTS Assay for inhibitors of the human cytomegalovirus (HCMV); HFF cells, HCMV-luciferase reporter, 72 h; stronger effect = lower value; activity change, negative = inhibition, % at 57.5 µM; 410,000 tested, 4.5% active; AID 1259415, 2018; in the data active means activity change below about -60%; inconclusive means no clear call, values can overlap the other calls; inactive means above about -39%
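HFF cells seeded 16 h at 37C, treated with compounds, infected with luciferase-reporter HCMV at MOI 1 PFU/cell; luciferase read at 72 h post infection, normalized to buffer-only and Salinomycin controls.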
AmpC detergent = qHTS Inhibitors of AmpC Beta-Lactamase (assay with detergent) | Potency, µM (highest dose often 114 µM), without a hit: at the highest dose activity change, negative = inhibition, most hits filed as inhibitors | 370,000 tested, 0.041% active | AmpC hydrolysis of nitrocefin, absorbance 480 nm, 0.01% Triton | P00811;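 further: potency means the concentration at half of the fitted maximal effect; 0% = no-compound wells and -100% = no-enzyme wells; nearly all actives have a fitted effect of over 25% in size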
Target sequence (P00811 whole entry, looked up): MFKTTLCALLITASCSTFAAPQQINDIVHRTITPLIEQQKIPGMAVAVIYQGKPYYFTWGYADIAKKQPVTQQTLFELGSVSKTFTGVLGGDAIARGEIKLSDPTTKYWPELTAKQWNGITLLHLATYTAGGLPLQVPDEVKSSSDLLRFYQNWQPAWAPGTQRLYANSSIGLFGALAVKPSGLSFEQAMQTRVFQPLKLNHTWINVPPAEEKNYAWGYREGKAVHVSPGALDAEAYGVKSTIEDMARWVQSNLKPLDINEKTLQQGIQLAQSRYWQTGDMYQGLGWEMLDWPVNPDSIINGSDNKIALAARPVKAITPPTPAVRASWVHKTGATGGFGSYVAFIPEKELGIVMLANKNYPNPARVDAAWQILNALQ
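AmpC (5.3 nM in the dispensed reagent) in 20 mM phosphate pH 7.0 with 0.01% (detergent screen) or 0.0001% Triton X-100 was preincubated with compounds for 15 min at room temperature. Nitrocefin was then added from an 800 uM solution, and hydrolysis was followed at 480 nm.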
HCV inh = qHTS Assay for Inhibitors of Hepatitis C Virus (HCV); Huh7.5.1 HCVcc-Cre infection, luciferase reporter, 44 h; Potency, µM (highest dose often 41.8 µM), for inactives: at the highest dose activity change, negative = inhibition, hits mostly inhibitors; 340,000 tested, 3.4% active; further: potency means the concentration at half of the fitted maximal effect
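Infectious HCV cell culture screen: compound-treated cells (1,000/well, pre-plated 4 h) are infected with HCVcc-Cre at roughly 0.5 moi and grown 44 h. Infection is quantified by luciferase signal after 15 min substrate incubation at room temperature.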
AmpC no deterg = qHTS Inhibitors of AmpC Beta-Lactamase (assay without detergent); P00811; AmpC nitrocefin hydrolysis, absorbance 480 nm, 0.0001% Triton; Potency, µM (doses to about 57.1 µM), for the others: at the top dose activity change, negative = inhibition, most hits filed as inhibitors; 330,000 tested, 0.52% active; AID 485341, 2010;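 further: potency means the concentration at half of the fitted maximal effect; plate controls were no compound for no effect and no enzyme for full effect; nearly all actives have a fitted effect of over 20% in size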
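AmpC (5.3 nM in the dispensed reagent) in 20 mM phosphate pH 7.0 with 0.01% (detergent screen) or 0.0001% Triton X-100 was preincubated with compounds for 15 min at room temperature. Nitrocefin was then added from an 800 uM solution, and hydrolysis was followed at 480 nm.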
FMDV antiviral = High Throughput Screening for Foot and Mouth Disease Virus Antivirals | FMDV antiviral cell-based qHTS | Potency, µM (series often up to 57.9 µM), inactives show top-dose activity change, negative = inhibition, usual class: inhibitors | 410,000 tested, 1.2% active; calls by dose curve; tested in HEK293T cells; further: read-out not given here; potency means the concentration at half of the fitted maximal effect; nearly all actives have a fitted effect of over 45% in size
* marks the source's active call; other numbers are inactive results; ? = inconclusive; / = no result shown. Compounds with a hit are over-represented: about 7.3% of the library has one in this group of screens. Unless noted, the call rests on the fitted dose curve; in most records, active means well fitted curve in the direction sought with a large enough effect; inconclusive means small, poorly fitted or top-dose-only effect, or another doubt; inactive means no such curve, though single readings can be large; an effect the other way counts as inactive or inconclusive. Unless noted, on the % scale 0 is the no-effect control and ±100 the full control effect.

SMILES	HCMV inh	AmpC detergent	HCV inh	AmpC no deterg	FMDV antiviral
Cn1c(CCN2CCCCC2)nc2cc(NC(=O)COc3ccc([N+](=O)[O-])cc3)ccc21	-75*	?	-30%	-1%	24%
Cc1cc(NS(=O)(=O)c2ccc(NC(=O)c3cnc4sccn4c3=O)cc2)nc(C)n1	42	2%	12%	-32%	74%
Cc1ccc(S(=O)(=O)N(C)C)cc1NC(=S)NC(C)CCCC(C)C (stereo unspecified)	-73*	-8%	?	-22%	?
COc1ccc(OC)c2[nH]c(=O)c(CCNC(=O)C(C)C)cc12	-27	?	-4%	10µM*	-22%
Cc1ccc(NC(=O)c2cc(NC(=O)c3ccco3)ccc2N2CCOCC2)cc1	9	-2%	13µM*	-6%	4%
Cc1ccc(S(=O)(=O)N2CCN(C(=O)c3c(C)nn(-c4ccccc4)c3Cl)CC2)cc1	-75*	-2%	?	13%	/
CCOc1ccc(OCCC(=O)OCC(=O)Nc2cccc(S(=O)(=O)N3CCCCC3)c2)cc1	-19	/	?	/	-13%
O=C(Nc1ccc(N2CCOCC2)c(C(=O)O)c1)c1ccco1	/	?	/	-12%	/
COc1ccc(OC)c(NC(=O)NC2CCCCCCC2)c1	4	-6%	-7%	-35%	-10%
COc1cccc(-c2csc(N3CCN(C(=O)Nc4ccccc4OC)CC3)n2)c1	47	-8%	-14%	-20%	6%
C[C@@H]1CN([C@@H](C)CO)C(=O)CCCn2nncc2CO[C@H]1CN(C)CC1CC1	-14	/	/	/	/
COc1ccc(CNC(=O)C2=C(C)C(=O)OC23CCN(C(C)=O)CC3)cc1	0	2%	/	/	9%
Cc1ccccc1NC(=S)N(C)Cc1cn(C)c2ccccc12	-70*	0%	1%	-7%	7%
Clc1ccc(C[n+]2cc(-c3ccccc3)n3c2CCCCC3)c(Cl)c1	-78*	-1%	-30%	49%	?
CC1CC[C@@]2(OC1)OC1C(O)C3C4CC[C@H]5CC(O[C@@H]6O[C@@H](CO)[C@H](OC7OC(CO)C(O)C(OC8OCC(O)C(O)[C@H]8O)[C@@H]7O[C@@H]7OC(CO)[C@H](O)[C@@H](O[C@@H]8OC(CO)C(O)C(O)C8O)C7O)C(O)C6O)C(O)C[C@]5(C)C4CC[C@]3(C)C1C2C (stereo partly specified)	/	/	/	/	35µM*
CCCCn1c(O)c(C(CC)=Nc2ccc(OC)cc2OC)c(=O)[nH]c1=O	-1	0%	?	0%	18µM*
CCc1ccccc1NC(=O)N1CCc2cc(OC)c(OC)cc2C1CC(=O)OC (stereo unspecified)	-5	-4%	/	/	0%
O=C1NC(=S)N(Cc2ccco2)C(=O)/C1=C\c1cccs1	/	45µM*	/	-60%	/
CC(C)C(=O)Nc1cccc(NC(=S)NC(=O)c2ccc3c(c2)OCO3)c1	15	10%	-7%	70%	46%
CC(=O)c1ccc(C(=O)N2CCc3c(cnc(C)c3CNC(=O)c3ccc4c(c3)OCO4)C2)s1	/	/	/	/	-7%
CC(=O)O/N=C/c1c(N2CCOCC2)n(C)c2ccccc12	-93*	-4%	?	1%	-13%
CC(C)n1c(SCC(=O)N2c3ccccc3Sc3ccccc32)nc2c1c(=O)n(C)c(=O)n2C	9	-15%	11µM*	-4%	/
Cn1c(NC(=O)c2ccccc2Br)cc(=O)n(C)c1=O	?	?	-14%	-10%	-4%
N/C(=N\O)c1cn(Cc2ccccc2Cl)c2ccccc12	-71*	?	-19%	-23%	?
COc1ccc2[nH]cc(CCNc3ncnc4ccc(-c5ccoc5)cc34)c2c1	/	/	/	/	-28%
C=C1C(=O)OC2C1CCC(C)=C1C(=O)C3OC3(C)C12 (stereo unspecified)	-78*	/	10µM*	/	28µM*
